This experiment concerns Wnt5a (protein binding on small-molecule microarray). The experiment in a line: small molecules binding Wnt5a protein – biophysical, small-molecule microarray, 635/667 nm fluorescence, primary screen (AID 1142).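 Note: fluorescence read at 667 nm with signal to noise per printed feature.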 The note with it: 635 nm fluorescence, higher = more signal.
`CCOC(=O)CCN1C(=O)[C@H]2[C@H]3[C@H](O)[C@H](O)CC(=NOCC=C(C)CCC=C(C)C)[C@H]3CC[C@H]2C1=O`: the composite z-score came to 0.0888. Molecule `CCOC(=O)[C@H](Cc1ccccc1)NC(=O)CCC1CC(OC(=O)NCc2cccc3ccccc23)CC2(CCCC(COC(=O)NCCOc3ccccc3)O2)O1` (stereo not given in full) displayed a composite z-score of -0.0525. For `CCOC(=O)[C@H](CC(C)C)NC(=O)CCC1CC(OC(=O)NCCc2ccc(F)cc2)CC2(CCCC(COC(=O)NCCCN3CCCC3=O)O2)O1` (stereo not given in full) the value was 0.189; for `CC(=O)OC[C@H]1O[C@H](CC=NOC(C)CN2CCCCc3nc(C)c(C)cc32)C=C[C@@H]1OC(C)=O` (stereo not given in full), 0.696; for `C#CCCCON=C1[C@H]2CCn3c(=O)n([C@@H](CC)c4ccccc4)c(=O)n3[C@H]2[C@H](O)[C@@H]2O[C@H]12`, 0.352. For `CO[C@H]1C[C@@H]2C[C@H](O)CC(CC(=O)O[C@@H](C=CCC(C)C)C[C@@H]3CC[C@H](C)[C@@H](C1)O3)O2` the value was 0.318; for `C=CC[C@@H]1C=C[C@H](ON=C[C@@H](NS(=O)(=O)c2ccc(C)cc2)[C@H](C)C=CCC(=O)OC)[C@@H](CO)O1`, -0.116; for `CO[C@H]1COC(=O)CCC[C@H](C)[C@@H](OC)COC(=O)CC=C[C@@H]1C`, -0.0982. As for `O=C(NN=C1C[C@@H](O)[C@@H](O)[C@@H]2[C@@H]3C(=O)N(Cc4ccccc4)C(=O)[C@@H]3CC[C@H]12)OCc1ccccc1`, the composite z-score is -0.014. For `CCOC(=O)[C@H](CC(C)C)NC(=O)CCC1CC(OC(=O)NCCc2ccc(F)cc2)CC2(CCCC(COC(=O)NCc3cccc4ccccc34)O2)O1` (stereo not given in full) the value was -0.165.

(Values after PubChem BioAssay.)
